# Test results: the supplement of paper PMC8728848
# The entries come from a sample that favours the strongest signals as a whole.
# Columns and labels:
# Assay in all cases: glycan array binding signal (z-score within array); higher = stronger binding
# Settings in all cases: glycan notation: IUPAC condensed, linker removed
# [1] = biological target: Fuc(a1-2)Gal(b1-4)Glc
# Summary of the method: (§1)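 Columns mapping to the same glycan were averaged after glycan names were converted to IUPAC-condensed notation. The data come from 3228 arrays in the Consortium for Functional Glycomics database, limited to those with an available protein sequence. Binding is reported as a within-array Z-score averaged across arrays of one protein sequence and across linkers.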
# [2] = biological target: Fuc(a1-2)Gal(b1-4)[Fuc(a1-3)]GlcNAc(b1-3)[Neu5Ac(a2-6)Gal(b1-4)GlcNAc(b1-6)]Gal(b1-4)Glc
# Summary of the method: as §1
# [3] = biological target: Fuc(a1-2)Gal6S(b1-4)Glc6S
# Summary of the method: as §1
# [4] = biological target: Fuc(a1-2)[GalNAc(a1-3)]Gal(b1-4)GlcNAc(b1-2)Man(a1-3)[Fuc(a1-2)[GalNAc(a1-3)]Gal(b1-4)GlcNAc(b1-2)Man(a1-6)]Man(b1-4)GlcNAc(b1-4)GlcNAc
# Summary of the method: as §1
# [5] = biological target: Fuc(a1-3)[Gal(b1-4)]GlcNAc(b1-3)Gal(b1-4)[Fuc(a1-3)]GlcNAc(b1-3)Gal(b1-4)[Fuc(a1-3)]GlcNAc
# Summary of the method: as §1
# [6] = biological target: Fuc(a1-3)[GalNAc(b1-4)]GlcNAc6S
# Summary of the method: as §1
# [7] = biological target: Gal(a1-3)Gal(b1-3)[Fuc(a1-4)]GlcNAc(b1-2)Man(a1-3)[Gal(a1-3)Gal(b1-3)[Fuc(a1-4)]GlcNAc(b1-2)Man(a1-6)]Man(b1-4)GlcNAc(b1-4)GlcNAc
# Summary of the method: as §1
# [8] = biological target: Gal(a1-3)Gal(b1-4)GlcNAc(b1-2)Man
# Summary of the method: as §1
# [9] = biological target: Gal(a1-3)Gal(b1-4)GlcNAc(b1-3)GalNAc
# Summary of the method: as §1
# [10] = biological target: Gal(a1-3)Gal(b1-4)GlcNAc(b1-6)GalNAc
# Summary of the method: as §1
# [11] = biological target: Gal(b1-3)Gal
# Summary of the method: as §1
# [12] = biological target: Gal(b1-3)GalNAc
# Summary of the method: as §1
# [13] = biological target: Gal(b1-3)GalNAc(a1-3)[Fuc(a1-2)]Gal(b1-4)GlcNAc
# Summary of the method: as §1
# [14] = biological target: Gal(b1-3)GlcNAc(a1-6)Gal(b1-4)GlcNAc
# Summary of the method: as §1
# [15] = biological target: Gal(b1-3)GlcNAc(b1-3)Gal(b1-3)GlcNAc
# Summary of the method: as §1
# [16] = biological target: Gal(b1-3)GlcNAc(b1-3)Gal(b1-4)GlcNAc(b1-2)[Gal(b1-3)GlcNAc(b1-3)Gal(b1-4)GlcNAc(b1-6)]Man(a1-6)[Gal(b1-3)GlcNAc(b1-3)Gal(b1-4)GlcNAc(b1-2)Man(a1-3)]Man(b1-4)GlcNAc(b1-4)[Fuc(a1-6)]GlcNAc
# Summary of the method: as §1
# [17] = biological target: Gal(b1-3)[Neu5Ac(a2-6)]GlcNAc(b1-4)Gal(b1-4)Glc
# Summary of the method: as §1
# [18] = biological target: Gal(b1-4)GlcNAc(b1-2)Man(a1-6)[Man(a1-3)]Man(b1-4)GlcNAc(b1-4)GlcNAc
# Summary of the method: as §1
# [19] = biological target: Gal(b1-4)GlcNAc(b1-2)[Gal(b1-4)GlcNAc(b1-6)]Man(a1-6)[Gal(b1-4)GlcNAc(b1-2)Man(a1-3)]Man(b1-4)GlcNAc(b1-4)[Fuc(a1-6)]GlcNAc
# Summary of the method: as §1
# [20] = biological target: Gal(b1-4)GlcNAc(b1-3)Gal(b1-4)Glc
# Summary of the method: as §1
# [21] = biological target: Gal(b1-4)GlcNAc(b1-3)Gal(b1-4)GlcNAc(b1-2)[Gal(b1-4)GlcNAc(b1-3)Gal(b1-4)GlcNAc(b1-6)]Man(a1-6)[Gal(b1-4)GlcNAc(b1-3)Gal(b1-4)GlcNAc(b1-2)Man(a1-3)]Man(b1-4)GlcNAc(b1-4)GlcNAc
# Summary of the method: as §1
# [22] = biological target: Gal(b1-4)GlcNAc(b1-3)Gal(b1-4)GlcNAc(b1-2)[Gal(b1-4)GlcNAc(b1-3)Gal(b1-4)GlcNAc(b1-6)]Man(a1-6)[Gal(b1-4)GlcNAc(b1-3)Gal(b1-4)GlcNAc(b1-2)Man(a1-3)]Man(b1-4)GlcNAc(b1-4)[Fuc(a1-6)]GlcNAc
# Summary of the method: as §1
# [23] = biological target: Gal(b1-4)GlcNAc(b1-3)Gal(b1-4)GlcNAc(b1-3)Gal(b1-4)GlcNAc(b1-2)Man(a1-3)[Gal(b1-4)GlcNAc(b1-3)Gal(b1-4)GlcNAc(b1-3)Gal(b1-4)GlcNAc(b1-2)Man(a1-6)]Man(b1-4)GlcNAc(b1-4)GlcNAc
# Summary of the method: as §1
# [24] = biological target: Gal(b1-4)GlcNAc(b1-3)Gal(b1-4)GlcNAc(b1-3)Gal(b1-4)GlcNAc(b1-3)Gal(b1-4)GlcNAc(b1-3)Gal(b1-4)GlcNAc(b1-2)[Gal(b1-4)GlcNAc(b1-3)Gal(b1-4)GlcNAc(b1-3)Gal(b1-4)GlcNAc(b1-3)Gal(b1-4)GlcNAc(b1-3)Gal(b1-4)GlcNAc(b1-6)]Man(a1-6)[Gal(b1-4)GlcNAc(b1-3)Gal(b1-4)GlcNAc(b1-3)Gal(b1-4)GlcNAc(b1-3)Gal(b1-4)GlcNAc(b1-3)Gal(b1-4)GlcNAc(b1-2)Man(a1-3)]Man(b1-4)GlcNAc(b1-4)[Fuc(a1-6)]GlcNAc
# Summary of the method: as §1
# [25] = biological target: Gal(b1-4)GlcNAc(b1-3)GalNAc
# Summary of the method: as §1
# [26] = biological target: Gal(b1-4)GlcNAc(b1-6)[Gal(b1-4)GlcNAc(b1-3)]GalNAc
# Summary of the method: as §1
# [27] = biological target: Gal3S(b1-4)Glc
# Summary of the method: as §1
# [28] = biological target: Gal6S(b1-4)GlcNAc6S
# Summary of the method: as §1
# [29] = biological target: GlcA(b1-3)Gal
# Summary of the method: as §1
# [30] = biological target: GlcA3S(b1-3)Gal(b1-4)GlcNAc(b1-3)Gal(b1-4)Glc
# Summary of the method: as §1
binder,measurement,setting,value
PX14351B-bth-512-36-512 (Bacteroides thetaiotaomicron) (protein) ASETQQWKTLEDTRSALMGVYGLTRAALADNNTHWICGDLRKGDFTVYKRSDLQAVSDNELNKPYDLLKKVSNWRRFYAVINAASVFMEKAPRTVELDRSYSEQNLKYDIAQVRALRAFAYFYMVRIWGDVPLVTYSYDNGTFPSMPRTDAQTVLSYAKAELLTAIEDLPYQYGTQTNLYYGSYGAQWQGKLFNKLSAYSVLAHICAWQGNYAEAETYSAFIIDHASEINAKYTSIADLTSETGLFYSNASVKGSRILGFNFAHNDNEATQSGHLEQLTLAYPLVQKSYPEIYISKDSLFSIFTNFDDLRFGIIDTIKYSSYYVQNLNEETPVFSKIKIIQDGSAKDNDFGVFGSSIVFTRLEDITLLRAEALCALNRSTEAVSYLNMIRTNRGLREVSFKKDFGNNRESLIAEIFEERRRELMGEGWRWYDLVRRQKLMKDNEAFLRLISSGGIYWPVSEDIITANSQIEQNEFWK,glycan array binding signal (z-score),[1],-0.31
same,glycan array binding signal (z-score),[2],-0.143
same,glycan array binding signal (z-score),[3],-0.262
same,glycan array binding signal (z-score),[4],1.76
same,glycan array binding signal (z-score),[5],0.19
same,glycan array binding signal (z-score),[6],-0.185
same,glycan array binding signal (z-score),[7],17.9
same,glycan array binding signal (z-score),[8],-0.075
same,glycan array binding signal (z-score),[9],0.527
same,glycan array binding signal (z-score),[10],-0.314
same,glycan array binding signal (z-score),[11],-0.39
same,glycan array binding signal (z-score),[12],-0.25
same,glycan array binding signal (z-score),[13],0.364
same,glycan array binding signal (z-score),[14],0.113
same,glycan array binding signal (z-score),[15],-0.074
same,glycan array binding signal (z-score),[16],9.18
same,glycan array binding signal (z-score),[17],-0.273
same,glycan array binding signal (z-score),[18],-0.288
same,glycan array binding signal (z-score),[19],2.5
same,glycan array binding signal (z-score),[20],-0.34
same,glycan array binding signal (z-score),[21],0.755
same,glycan array binding signal (z-score),[22],2.73
same,glycan array binding signal (z-score),[23],3.44
same,glycan array binding signal (z-score),[24],2.11
same,glycan array binding signal (z-score),[25],-0.256
same,glycan array binding signal (z-score),[26],1.91
same,glycan array binding signal (z-score),[27],-0.16
same,glycan array binding signal (z-score),[28],-0.34
same,glycan array binding signal (z-score),[29],-0.428
same,glycan array binding signal (z-score),[30],-0.114
